Among all 310,000 compounds or so, about 1,000 (0.32%) were called active. These entries were drawn from the full list. Potency and affinity values are given separately. Unmarked numbers belong to inactive results. No rule for the calls is given here.
Test: PhoP regulon inhibitors, Salmonella typhi PhoP promoter GFP reporter, confirmatory (AID 1850);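 also: 0% = induced wells with vehicle and 100% = uninduced wells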
Settings: fluorescence, 4 h, at 50 µM, hits give high values

| Compound | inhibition [%] |
| --- | --- |
| CCNc1c2c(nc3ccccc13)CC(C)(C)CC2=O | -3.19 |
| Cc1c2c(nc3ccccc13)CC(C)(C)CC2=O | -15.3 |
| CCC(=NCc1cccnc1)c1c(O)n(-c2ccc(C)cc2)c(=O)[nH]c1=O | -4.52 |
| O=C(COc1ccc2c3c(c(=O)oc2c1)CCC3)N[C@@H](CSCc1ccccc1)C(=O)O | 11.7 |
| N#C/C(=C\c1cc(O)c(O)c(O)c1)C(N)=O | 5.26 |
| CCOC(=O)c1ccc(CNCc2ccc(C)cc2)cc1 | -2.32 |
| CCOC(=O)c1ccc(CNCc2ccccc2)cc1 | -2.61 |
| Cc1noc(C)c1COc1ccc(C(=O)N2CCN(S(=O)(=O)c3ccc(Cl)cc3)CC2)cc1 | -8.91 |
| CSc1ccccc1NC(=O)CN(C)C(=O)CCc1c[nH]c2ccccc12 | 2.89 |
| CNCCCOc1ccc(Cl)cc1C(C)(C)C | 18.7 |
| CC(C)(C)c1ccc(OCCON2C(=O)CCC2=O)c(Cl)c1 | 10.3 |
| CCCCNC(=O)c1cccc(NC(=O)C(=O)c2ccccc2NC(C)=O)c1 | 0.04 |
| Cc1ccc(-c2csc(N=C(N)N)n2)cc1 | 3.62 |
| COc1ccc(-c2csc(N=C(N)N)n2)cc1 | 4.34 |
| O=C(N1CCOCC1)N1CCN(S(=O)(=O)N2CCCCC2)CC1 | 5.81 |
| COc1ccc(NC2CCCN(C(=O)C3=NN(C)C(=O)CC3)C2)cc1OC (stereo unspecified) | -1.12 |
| Cc1cccc(N2CCN(Cc3nc(-c4cccc(Cl)c4)oc3C)CC2)n1 | -3.9 |
| Oc1[nH]c2ccc(Br)cc2c1N=Nc1ccc(F)cc1 | -81.9 |
| Cc1cc(=O)c2cc(Br)ccc2[nH]1 | 6.88 |
| O=C(NCC1CCCO1)c1onc(CSc2ccc(F)c(F)c2)c1C(=O)O (stereo unspecified) | 1.53 |
| C=CCNC(=O)CN1CCC(c2nc3cc(C)c(C)cc3[nH]2)CC1 | 2.77 |
| O=[N+]([O-])c1ccc(/C=N/N2CCCCC2)cc1 | 2.58 |
| CCOc1ccc(-c2c(C(=O)N/N=C/c3ccc(OC)cc3)nnn2-c2nonc2N)cc1 | -14 |

| Compound | inhibition [%] |
| --- | --- |
| O=C(Cc1ccc(Cl)cc1)Nc1ccc(S(=O)(=O)Nc2cnc3ccccc3n2)cc1 | -6.63 |
| CC1CCCCC1NC(=O)c1ccc(NS(=O)(=O)c2ccc3[nH]c(=O)[nH]c3c2)cc1 (stereo unspecified) | 0.81 |
| CC(=O)Oc1c(C)cc(Cl)cc1C(=O)Nc1ccc([N+](=O)[O-])cc1Cl | 3.87 |
| Cc1ccc(NC(=O)c2cc([N+](=O)[O-])ccc2Cl)c(O)c1 | 4.62 |
| CC[C@H](C)Cc1cn([C@@H](CCCCN)C(=O)NCCCCCCCCCCC(=O)N2CCNCC2)nn1 | 1.01 |
| CCOC(=O)N1CCN(C(=O)c2cc(COc3ccc4ncccc4c3)on2)CC1 | -2.35 |
| COc1cc(OC)c(OC)cc1CNCCc1ccc(F)cc1 | 1.12 |
| CCc1ccc(CNCCc2ccc(F)cc2)cc1 | 7.65 |
| COc1cc(OC)c(OC)cc1CNCCc1cccc(F)c1 | 3.05 |
| Fc1ccc(CCNCc2cccc(Cl)c2)cc1 | -1.17 |
| COc1cccc(CNCCc2cccc(F)c2)c1OC | 6.94 |
| CCc1ccc(CNCCc2ccccc2F)cc1 | 19.3 |
| Fc1ccc(CNCCc2ccccc2F)cc1 | 20.1 |
| COc1cccc(CNCCc2ccccc2)c1OC | 15.4 |
| CCN(c1ccccc1)S(=O)(=O)c1csc(C(N)=O)c1 | 1.57 |
| O=C(CS(=O)(=O)c1ccc(Cl)cc1)Nc1nnc(-c2cccs2)o1 | -4.66 |
| CC(C)C(NC(=O)/C=C/c1cccc([N+](=O)[O-])c1)C(C)C | -9.13 |
| CCOC(=O)N1CCC(NC(=O)c2cnn3c(C(F)(F)F)cc(-c4cccc(OC)c4)nc23)CC1 | -1 |
| COc1ccccc1S(=O)(=O)CC(O)COc1ccccc1Cl (stereo unspecified) | -5.18 |
| CN(CCc1ccccn1)C(=O)Nc1ccc(F)cc1 | -7.13 |
| COc1ccc(-c2ccc(CCC(=O)O)n2NC(=O)c2cccs2)cc1 | -5.76 |
| CN(CC(=O)Nc1ccccc1Cl)C(=O)COC(=O)c1cc([N+](=O)[O-])ccc1N1CCOCC1 | -1.8 |
| Fc1ccc(CNCCc2ccccc2)cc1 | 14.4 |

| Compound | inhibition [%] |
| --- | --- |
| Brc1ccc(CNCc2cccs2)cc1 | -4.52 |
| c1csc(CNCc2ccncc2)c1 | 1.76 |
| Fc1ccc(CNCc2ccccc2Cl)cc1 | 10.6 |
| O=C(COc1ccc(Br)cc1)N1CCN(Cc2c[nH]c3ccccc23)CC1 | 1.07 |
| O=C(NCc1ccco1)/C(=C\c1ccco1)NC(=O)c1ccco1 | -9.29 |
| CC1=NN(c2ccc([N+](=O)[O-])cc2)C(c2ccccc2)C1 (stereo unspecified) | -7.1 |
| CC1(C)CC(=O)C2=C(C1)NC(=O)CC2c1cc(F)ccc1F (stereo unspecified) | 8.24 |
| CC1(C)C2CCC1(CS(=O)(=O)N1CCN(c3ccc(F)cc3)CC1)C(=O)C2 (stereo unspecified) | -7.85 |
| COc1ccc(S(=O)(=O)NC(C)C(=O)NCc2cccnc2)cc1Cl (stereo unspecified) | -1.39 |
| Cc1ccc2c(c1)[C@@H]1CN(C)CC[C@@H]1N2S(=O)(=O)c1ccc([N+](=O)[O-])cc1 | 0.95 |
| Cc1ccc2c(c1)C1CN(C)CCC1N2S(=O)(=O)c1ccccc1 (stereo unspecified) | 4.23 |
| CN(C)c1cc[n+](CC(=O)c2ccc(OC(F)F)cc2)cc1 | 19.8 |
| COc1ccc(CNC(=O)c2cc(COc3c(F)cccc3F)on2)cc1OC | -2.31 |
| O=C(O)CCc1ccc(-c2ccc(Br)cc2)n1-c1cccc(O)c1 | -2.3 |
| CCCCCOC(=O)CSc1nc2c(c(=O)[nH]c(=O)n2C)n1CCc1ccccc1 | 2.47 |
| COCc1c(C(=O)OCC(=O)N2c3ccccc3CC2C)oc2ccccc12 (stereo unspecified) | -3.75 |
| CC(C)C(CCNCc1ccccn1)c1ccc(Cl)cc1 (stereo unspecified) | -0.74 |
| CC(C)CCC(CCNCc1ccccn1)c1ccc2c(c1)OCO2 (stereo unspecified) | 21.8 |
| CC(=O)n1cc([C@H]2C=C(C(N)=O)O[C@@H](OCc3ccc(CO)cc3)C2)c2ccccc21 | 2.45 |
| CCCCOC(=O)C[N+](C)(C)CCOC1CC2CCC1(C)C2(C)C (stereo unspecified) | -1.52 |
| CCCOC(=O)C[N+](C)(C)CCOC1CC2CCC1(C)C2(C)C (stereo unspecified) | -4.95 |
| Cc1ccc(Nc2ccc([N+](=O)[O-])ccc2=O)cc1 | -3.8 |
| Cc1cccc(C(=O)NCC(=O)N2CCN(c3ccc(Cl)cc3)CC2)c1 | 4.53 |

| Compound | inhibition [%] |
| --- | --- |
| Cc1cc(C)nc(NCCO)n1 | 1.84 |
| Fc1ccc(Sc2ccccc2CNC2=NCCN2)cc1 | -8.62 |
| Fc1ccccc1Sc1ccccc1CNC1=NCCN1 | 2.16 |
| COc1ccc(C)cc1NC(=O)C1CCN(S(=O)(=O)c2ccc3c(c2)NC(=O)CO3)CC1 | -3.38 |
| CCCCn1c(N)c(N(CC(C)C)C(=O)c2cc(-c3ccc(OC)c(OC)c3)nc3ccccc23)c(=O)[nH]c1=O | 11.8 |
| CC(=O)c1cc(C(=O)NC2CCCc3c2cnn3-c2cc(C)cc(C)c2)[nH]n1 (stereo unspecified) | -9.06 |
| O=C(Nc1nc2ccccc2[nH]1)c1cccc(F)c1 | 0.03 |
| CC(C)n1cnc2c(Nc3cccc(F)c3)nc(NCCO)nc21 | -14.7 |
| Cc1cccc(OCc2nnc3n2CCCCC3)c1 | -4.01 |
| CCOC(=O)N1CCN(S(=O)(=O)c2ccc(C(=O)Nc3nnc(CSC)o3)cc2)CC1 | -31.1 |
| CC(OC(=O)c1ccccc1Nc1ccc(SC(F)F)cc1)C(N)=O (stereo unspecified) | -1.22 |
| C#CCOCCOCCOCCNc1nc(N2CCN(C(=O)CCCCCCCCCCNC(=O)[C@@H](CCSC)n3cc(CCO)nn3)CC2)nc(N2CCN(C(=O)CCCCCCCCCCNC(=O)[C@H](CCSC)n3cc(CCO)nn3)CC2)n1 | 2.16 |
| C#CCOCCOCCOCCNc1nc(N2CCN(C(=O)CCCCCCCCCCNC(=O)[C@@H](CCSC)n3cc(CCO)nn3)CC2)nc(N2CCN(C(=O)CCCCCCCCCCNC(=O)[C@H](CO)n3cc(CCCCCN)nn3)CC2)n1 | 14.1 |
| C#CCOCCOCCOCCNc1nc(N2CCN(C(=O)CCCCCCCCCCNC(=O)[C@H]([C@@H](C)CC)n3cc(CCCCN=C(N)N)nn3)CC2)nc(N2CCN(C(=O)CCCCCCCCCCNC(=O)[C@H](CO)n3cc(CCCSC)nn3)CC2)n1 | 0.56 |
| C#CCOCCOCCOCCNc1nc(N2CCN(C(=O)CCCCCCCCCCNC(=O)[C@@H](CCSC)n3cc(CCO)nn3)CC2)nc(N2CCN(C(=O)CCCCCCCCCCNC(=O)[C@H](CCC(=O)O)n3cc(CCCCCN)nn3)CC2)n1 | 1.19 |
| CC(=O)Oc1ccc(C(=O)Nc2cc(C)on2)cc1 | 3.46 |
| Nc1cccc(C(=O)N/N=C/c2ccsc2)c1 | -10.7 |
| O=C(N=Nc1c(O)[nH]c2ccccc12)c1ccc(CN2CCOCC2)cc1 | 8.21 |
| N=C(N)N=Nc1c(O)[nH]c2ccc(Br)cc12 | -13.7 |
| NC(=S)N=Nc1c(O)[nH]c2ccccc12 | -2.48 |
| Oc1[nH]c2ccc(Br)cc2c1N=NC(=S)Nc1ccc(F)cc1 | 14.4 |
| COc1ccc(C(=O)C(Cc2cc(C(C)=O)ccc2OC)N2CCCC2)cc1 (stereo unspecified) | -6.51 |
